{"source": "PubChem BioAssay AID651812", "about": "(National Center for Advancing Translational Sciences (NCATS), 2012)", "note": "About 650 (31%) of roughly 2,100 compounds were called active. Another 16% or so got no clear call; they are omitted. Calls come from the whole dose curve; as a rule, active = well fitted inhibition curve with a large enough effect; inconclusive = small, poorly fitted or top-dose-only effect; inactive = flat fitted curve, though single readings scatter. The list shows a part of the results."}
{"experiment": "qHTS for inhibitors of Vif-A3G interactions: Cherry picks; note: nearly all actives have a fitted effect of over 80% in size; note: potency is the fitted concentration of half-maximal effect; for activity, negative = fluorescence increase: % of control where 0% means no effect", "details": "HeLa A3G-eYFP + Vif (tagged APOBEC3G with the HIV-1 protein that degrades it), 24 h; Potency: eYFP fluorescence increase; series mostly up to 36.9 µM; activity, negative = fluorescence increase: at the top concentration", "procedure,_shortened": "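Cherry-picked compounds tested at several concentrations on A3G-eYFP/Vif HeLa cells for 24 hours; loss of Vif-driven degradation read as eYFP fluorescence by cytometric plate imaging, 488 nm excitation, 500-530 nm emission.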"}
{"molecule": "Cc1c(C(=O)C(=O)N2CCCc3ccccc32)c2ccccc2n1C", "activity, negative = fluorescence increase": "-1.01% (inactive)"}
{"molecule": "Cc1ccc2nc(NS(=O)(=O)c3ccc(Cl)cc3)c(Nc3ccc(C(=O)O)cc3)nc2c1", "activity, negative = fluorescence increase": "-6.95% [at 46.1 µM] (inactive)"}
{"molecule": "O=C(N/N=C/c1cccc2ccccc12)c1n[nH]c2c1CCCC2", "activity, negative = fluorescence increase": "-9.91% (inactive)"}
{"molecule": "COc1cc(OC)c(/C=C/c2ccnc3ccccc23)c(OC)c1", "activity, negative = fluorescence increase": "-10% [at 46.1 µM] (inactive)"}
{"molecule": "Cc1ccc(NC(=O)/C(C#N)=C\\c2ccc(-c3ccc(Cl)cc3)o2)c(C)c1", "Potency": "7.31 µM (active)"}
{"molecule": "CCOC(=O)Cc1ccc(Nc2nc3cc(-c4sccc4C)sc3c(=O)n2C)cc1", "activity, negative = fluorescence increase": "1.41% (inactive)"}
{"molecule": "CCOC(=O)/C=c1/s/c(=C/c2ccc3cc(OC)ccc3c2)c(=O)n1CC(=O)NCC1CCCO1", "note": "(stereo unspecified)", "Potency": "18.4 µM (active)"}
{"molecule": "O=[N+]([O-])c1ccc(N/N=C/c2sc(N3CCOCC3)nc2-c2ccccc2)c(S(=O)(=O)Nc2ccccc2Cl)c1", "Potency": "11.6 µM (active)"}
{"molecule": "O=C(NCc1ccccc1)c1cccc2c1C(=O)c1ccc(/C=C/c3ccccc3)cc1S2(=O)=O", "Potency": "18.4 µM (active)"}
{"molecule": "O=C(Cn1ncc(Cl)c(Cl)c1=O)Nc1ccc2c(c1)OCO2", "activity, negative = fluorescence increase": "-1.73% (inactive)"}
{"molecule": "O=C(CSc1n[nH]c(-c2ccccn2)n1)Nc1ccc(Cl)cc1", "activity, negative = fluorescence increase": "3.07% [at 46.1 µM] (inactive)"}
{"molecule": "CC(=O)c1ccc2cccc3c2c1N=CN3C", "Potency": "15.8 µM (active)"}
{"molecule": "CCn1c(CNC(=O)C23CC4CC(CC(C4)C2)C3)nnc1SCC(=O)Nc1ccc(OC)cc1", "activity, negative = fluorescence increase": "-2.38% [at 46.1 µM] (inactive)"}
{"molecule": "CC(/C=N/NC(=O)c1cccc(F)c1)=C\\c1ccccc1", "activity, negative = fluorescence increase": "-11.1% (inactive)"}
{"molecule": "COc1cc(-c2noc(C)c2/C=C/c2ccc(OC(C)=O)cc2)cc(OC)c1OC", "activity, negative = fluorescence increase": "-1.58% (inactive)"}
{"molecule": "CC(C)c1ccc(NC(=O)Nc2cnccn2)cc1", "activity, negative = fluorescence increase": "-3.55% (inactive)"}
{"molecule": "CCOC(=O)c1cnc(-n2nc(C)cc2C)nc1NNc1nc(-c2ccccc2)cc(-c2ccccc2)n1", "activity, negative = fluorescence increase": "-0.776% [at 46.1 µM] (inactive)"}
{"molecule": "CCN(CC)c1ccc(/C=C2\\SC(N)=NC2=O)cc1", "activity, negative = fluorescence increase": "-29.5% (inactive)"}
{"molecule": "O=C(Nc1ccc([N+](=O)[O-])cc1)C(Cc1ccccc1)N1C(=O)c2cccc3cccc(c23)C1=O", "note": "(stereo unspecified)", "Potency": "14 µM (active)"}
{"molecule": "O=C(c1ccccc1)C1C(=O)c2ccccc2C1=O", "activity, negative = fluorescence increase": "11.2% [at 46.1 µM] (inactive)"}
{"molecule": "CN(C)c1ccc2nc3c(=O)[nH]c(=O)nc-3n(CC(O)C(O)C(O)CO)c2c1", "note": "(stereo unspecified)", "activity, negative = fluorescence increase": "1.05% [at 46.1 µM] (inactive)"}
{"molecule": "CCOC(=O)C1C(=O)C=C(/C=C/c2ccc(N(C)C)cc2)CC1c1ccccc1", "note": "(stereo unspecified)", "Potency": "6.51 µM (active)"}
{"molecule": "Clc1ccsc1-c1csc(-c2cccnc2)n1", "activity, negative = fluorescence increase": "-3.28% (inactive)"}
{"molecule": "Cc1cc(C(F)(F)F)c2c(N)c(C(=O)Nc3cc(C)on3)sc2n1", "Potency": "8.2 µM (active)"}
{"molecule": "CCc1cc[n+](-c2nc3ccccc3nc2[N-]S(=O)(=O)c2ccc(Br)s2)cc1", "Potency": "20.6 µM (active)"}
{"molecule": "CCN(CC)c1ccc(/C=N/N=C(N)N)c(O)c1", "activity, negative = fluorescence increase": "-11.8% (inactive)"}
{"molecule": "Nc1c(C(=O)N/N=C/c2ccccc2Cl)oc2nc(-c3ccccc3)cc(-c3ccco3)c12", "Potency": "5.8 µM (active)"}
{"molecule": "CN(C)c1ccc(/C=C2\\SC(=S)N(Nc3ncc(C(F)(F)F)cc3Cl)C2=O)cc1", "Potency": "3.66 µM (active)"}
{"molecule": "CCOC(=O)c1cnc(-n2nc(C)cc2C)nc1NNc1cc(C)nc(-c2ccccc2)n1", "activity, negative = fluorescence increase": "-4.37% [at 46.1 µM] (inactive)"}
{"molecule": "O=c1[nH]c2ccccc2nc1/C=C(\\O)c1cccs1", "Potency": "18.4 µM (active)"}
{"molecule": "CC(C)CC(=O)NC(=S)N(Cc1ccccc1)Cc1ccccc1", "activity, negative = fluorescence increase": "6.36% [at 46.1 µM] (inactive)"}
{"molecule": "CCC1CCCCN1CCCNC(=O)c1ccc2c(c1)N(Cc1ccccc1F)C(=O)c1ccccc1S2(=O)=O", "note": "(stereo unspecified)", "activity, negative = fluorescence increase": "-9.99% [at 46.1 µM] (inactive)"}
{"molecule": "Cc1ccnc(N/C=C(\\C#N)c2nc(-c3cccc(Br)c3)cs2)c1", "Potency": "14 µM (active)"}
{"molecule": "CCOC(=O)C(C(=O)OCC)C(Nc1cccc(Br)c1)c1ccccc1", "note": "(stereo unspecified)", "activity, negative = fluorescence increase": "-2.02% (inactive)"}
{"molecule": "CCOCCCNC(=O)/C(C#N)=C/c1ccc([N+](=O)[O-])o1", "Potency": "20.6 µM (active)"}
{"molecule": "Cc1ccc(-c2nc3ncccc3o2)cc1NC(=O)c1ccc([N+](=O)[O-])o1", "activity, negative = fluorescence increase": "0.107% [at 46.1 µM] (inactive)"}
{"molecule": "Cc1cc(N(C)C)c(C)cc1/C=C/c1ccnc2ccccc12", "Potency": "20.6 µM (active)"}
{"molecule": "O=C1c2ccccc2C(=O)c2c(/C=C/N3CCCCC3)ccnc21", "Potency": "18.4 µM (active)"}
{"molecule": "Cn1c(N)c(-c2ccccc2)c2ccc([N+](=O)[O-])cc2c1=O", "Potency": "15.8 µM (active)"}
{"molecule": "CN(C)CCN(C(=O)/C=C/c1cccs1)c1nc2c(F)cc(F)cc2s1", "activity, negative = fluorescence increase": "-2.76% [at 46.1 µM] (inactive)"}
{"molecule": "CC(NC(=O)c1ccc(Nc2nc3ccccc3n3nnnc23)cc1)c1ccccc1", "note": "(stereo unspecified)", "Potency": "18.4 µM (active)"}
{"molecule": "O=C(c1cc([N+](=O)[O-])ccc1N1CCCCC1)N1CCc2ccccc21", "activity, negative = fluorescence increase": "0.913% (inactive)"}
{"molecule": "CN1/C(=C\\C=C(/C#N)C(=O)Nc2ccc(Cl)cc2)C(C)(C)c2ccccc21", "Potency": "4.98 µM (active)"}
{"molecule": "Cc1ccc(N=C2NC(=O)CC(C(=O)Nc3ccc4c(c3)OCO4)S2)cc1", "note": "(stereo unspecified)", "activity, negative = fluorescence increase": "-1.13% (inactive)"}
{"molecule": "CCOC(=O)c1sc2cc([N+](=O)[O-])cc(SCC(C)C)c2c1N", "Potency": "2.91 µM (active)"}
{"molecule": "O=C(N/N=C/c1ccc2c(c1)OCO2)c1cccc2ccccc12", "activity, negative = fluorescence increase": "-1.42% (inactive)"}
{"molecule": "COc1ccc(-n2nnnc2-c2cccc(OC)c2)cc1", "activity, negative = fluorescence increase": "-9.47% (inactive)"}
{"molecule": "Cc1c(C(=O)Nc2cnccn2)oc2ccccc12", "activity, negative = fluorescence increase": "-1.49% (inactive)"}
{"molecule": "Brc1ccc2c(c1)[C@H]1OCC[C@H]1[C@@H](c1cccs1)N2", "activity, negative = fluorescence increase": "-13.1% (inactive)"}
{"molecule": "CCc1cccc2cc3c(N)c(C(=O)Nc4ccc(S(=O)(=O)N5CCCC5)cc4)sc3nc12", "Potency": "4.98 µM (active)"}
{"molecule": "Cc1ccc(NC(=O)CSc2ccccc2NC(=O)c2cccc(Cl)c2)cc1Cl", "activity, negative = fluorescence increase": "2.74% [at 46.1 µM] (inactive)"}
{"molecule": "S=C(Nc1cccc2ccccc12)NN1CCCCCC1", "activity, negative = fluorescence increase": "10.3% [at 46.1 µM] (inactive)"}
{"molecule": "COc1ccc(C2C(C#N)=C(N)Oc3cc(N)ccc32)cc1OC", "note": "(stereo unspecified)", "activity, negative = fluorescence increase": "-7.81% (inactive)"}
{"molecule": "Cc1ccc2[nH]c(C)c(/C=C/c3cc[n+](C)cc3)c2c1", "Potency": "1.77 µM (active)"}
{"molecule": "O=C(COC(=O)c1ccc(NS(=O)(=O)c2cccs2)cc1O)NCc1ccccc1", "activity, negative = fluorescence increase": "-9.24% (inactive)"}
{"molecule": "COc1ccc(C(=O)C[n+]2cc(Br)cc3ccccc32)cc1", "Potency": "20.6 µM (active)"}
{"molecule": "CCOC(=O)c1[nH]c(C)c(C(=O)Nc2ccccc2F)c1C", "activity, negative = fluorescence increase": "-1.04% (inactive)"}
{"molecule": "COC(=O)CCC(=O)NC(=S)Nc1sc(C)c(C)c1C(N)=O", "activity, negative = fluorescence increase": "-18.9% (inactive)"}
{"molecule": "C=C(C)CNC(=S)N/N=C1\\CCCCc2ccccc21", "activity, negative = fluorescence increase": "-2.89% [at 46.1 µM] (inactive)"}
{"molecule": "O=C1NC(=Nc2ccccc2Cl)S/C1=C\\c1cc([N+](=O)[O-])ccc1O", "activity, negative = fluorescence increase": "-12.2% (inactive)"}
{"molecule": "CCOC(=O)c1cc(-c2ccccc2)sc1NC(=S)Nc1cc(C)ccn1", "Potency": "10.3 µM (active)"}
{"molecule": "COc1cc2c(cc1OC)CN(C(=O)/C=C/c1cccs1)CC2", "activity, negative = fluorescence increase": "-5.73% (inactive)"}
{"molecule": "Cc1cc(C)c(S(=O)(=O)Oc2ccccc2[N+](=O)[O-])c(C)c1", "activity, negative = fluorescence increase": "-2.52% (inactive)"}
{"molecule": "COc1ccc(OC)c(C2CC(=O)c3c([nH]c(C(=O)OCC4CCCO4)c3C)C2)c1", "note": "(stereo unspecified)", "activity, negative = fluorescence increase": "-7.09% (inactive)"}
{"molecule": "Cc1cc(NC(=O)/C(C#N)=C/c2ccc(-c3ccc(SC(F)F)cc3)o2)n(-c2ccccc2)n1", "Potency": "10.3 µM (active)"}
{"molecule": "COc1ccccc1N1C(=O)c2cccc3c(C(=O)O)ccc(c23)C1=O", "activity, negative = fluorescence increase": "-8.99% (inactive)"}
